# System: PPARg homodimer (NR concentration 180 nM)
# Test: PBM binding z-score (relative to random genomic background probes); higher = stronger binding; sequences stand for … in GC…GCGATTGACAGCGTAGAATGAAGG
# Outline: (§1)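 Binding z-scores take random background probes as their reference. They come from custom Agilent 4×180K protein-binding microarrays incubated 1 h with ligand-free nuclear receptor dimers, with antibodies against each partner (one per run) detecting binding. Scanned fluorescence was regression-normalized.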
row,Sequence,PBM binding z-score
1,CCTACTGGGCGATTCAGAGGTCATTGATCATATG,1.38
2,CGTCCAACGTCAGCAGGTCAGTGAAAGCGACGTG,-0.114
3,GGTACGAGGGCAAAGTTGATAGCATCTGTCGACG,1.2
4,CCTAGTTGGTCAAGGTCTCACACGCTATAGGTAC,1.47
5,ATATGTAGGTTACATCCGGGTCTTTCAGGCTATG,1.13
6,AGTCAAAGTTCAGTAGGTAACGTAAGATTCAGCT,1.65
7,CAAACTAGGTCACGAAAGGTCAAATTCGAATGAC,4.71
8,CATACAGGGTAAGCTAGGCCAGAGTAGGGACGGC,-0.902
9,CCTGCTAGTTCAATGGTCAGCTAAAGCAGCTCGC,0.058
10,CCTAGTTGGTCAGGTGGTCACACACCGGATATGA,1.26
11,TAGCCTAGGTCATTGGACCAGTATAGTACGCATC,1.31
12,CCTGCTAGGTCAATGGTCAGCTAAAGCAGCTCGC,0.944
13,GCTGCTAGGTCAACTGATGGTCAGCTAGAGCTCG,0.71
14,ATCGAAAGGTGGACGAGGTGAGTATACACCGTTT,0.223
15,CCCGCTAGGTCATGGTCAGCTAATCTACAGTATG,1.77
16,CCAGACAGGTGAAAGGTAACTCACTCTGGTACGC,1.28
17,CCTAGCAGACCAATCTGGGTCACTCAAGGCTTGA,0.484

# System: PXR:RXRa (NR concentration 270 nM, RXRa partner concentration 90 nM)
# Test: as above
# Outline: as §1
row,Sequence,PBM binding z-score
1,GCTAGTTGGTCAGTAAATGGTCACACACCGGTCG,-0.0876
2,AGCTCTAGGTAAAAGTTCAGTGAATCCCGAGGAT,1.73
3,TAGCCTAGGTCATTCAGGGGCCAGTATGGAAAGC,2.46
4,TAGCCTAGGTCATAGGCCAGTATACCACGCGAAC,1.47
5,CAATCTAGGTCAAAGGTCAAAGTCGAGCCAACCA,6.92
6,AGACAAAGTTCAGGACGAGGTAACGTAAAGCACG,3.02
7,CCTGCTAGTTCATGGTCAGCTAATCTACAGTATG,0.563
8,TCTCGGAGGACACGAAAAGTCAGAGCTCGACATC,-0.0938
9,TGACTGAGGTTAAAGATCAGGGAACGTGGCGTCG,2.03
10,TATACAGGGTCTAAGGCCAGAGTACGAATGTCGA,-0.0788
11,ATCTGTAGGTTATCGGGTCATTCAGTTTGCGCAT,3.86
12,GCTGCTCGGTCAACTGATGGTCAGCTAAAGCTCG,-0.105
13,CCTTACAGGTCACGAGGTTATAGCACGACGAGCG,4.58
14,GCTGCTAGGTCGACTGATGGTCAGCTAAAGCTCG,-0.436
15,TAGCCTAAGTCATGGGCCAGTATACCACGCGAAC,-0.259
16,CAAACTAGGTCAAAGGTCAAAGCCGAGCCAACCA,6.85
17,TCTAGTTGGTCAAAGGCCACACACTCGAAATGCG,0.772
18,AGATTGAGGTTACCAAAGATCAGGGAAACGCTTG,1.5
19,CCTAGCAGGCCACGGTCACTCAAGCATTTCGCTT,-0.147
20,AGAATGAGGTTACCAGAGATCAGGGAAACGCTTG,1.95

row,Sequence,PBM binding z-score
1,CCTACTGGGCCAATGTCATTGATCAGTCAAAGCA,-0.427
2,CCTACTGGGCCAACAAGGTCATTGATGCCGATAA,3.92
3,CCTACTGGGCGATTCAGAGGTCATTGATCATATG,4.37
4,CGTCCAACGTCAGCAGGTCAGTGAAAGCGACGTG,0.174
5,GGTACGAGGGCAAAGTTGATAGCATCTGTCGACG,0.895
6,CCTAGTTGGTCAAGGTCTCACACGCTATAGGTAC,0.365
7,ATATGTAGGTTACATCCGGGTCTTTCAGGCTATG,0.703
8,AGTCAAAGTTCAGTAGGTAACGTAAGATTCAGCT,2.51
9,CAAACTAGGTCACGAAAGGTCAAATTCGAATGAC,7.07
10,CATACAGGGTAAGCTAGGCCAGAGTAGGGACGGC,-0.7
11,CCTGCTAGTTCAATGGTCAGCTAAAGCAGCTCGC,0.465
12,CCTAGTTGGTCAGGTGGTCACACACCGGATATGA,0.174
13,TAGCCTAGGTCATTGGACCAGTATAGTACGCATC,1.66
14,CCTGCTAGGTCAATGGTCAGCTAAAGCAGCTCGC,0.92
15,GCTGCTAGGTCAACTGATGGTCAGCTAGAGCTCG,1.55
16,ATCGAAAGGTGGACGAGGTGAGTATACACCGTTT,0.219
17,CCCGCTAGGTCATGGTCAGCTAATCTACAGTATG,1.49
18,CCAGACAGGTGAAAGGTAACTCACTCTGGTACGC,0.983
19,CCTAGCAGACCAATCTGGGTCACTCAAGGCTTGA,0.638

# System: PXR homodimer (NR concentration 270 nM)
# Test: as above
# Outline: as §1
row,Sequence,PBM binding z-score
1,GCTAGTTGGTCAGTAAATGGTCACACACCGGTCG,-0.353
2,AGCTCTAGGTAAAAGTTCAGTGAATCCCGAGGAT,1.44
3,TAGCCTAGGTCATTCAGGGGCCAGTATGGAAAGC,-0.398
4,TAGCCTAGGTCATAGGCCAGTATACCACGCGAAC,-0.481
5,CAATCTAGGTCAAAGGTCAAAGTCGAGCCAACCA,1.82
6,AGACAAAGTTCAGGACGAGGTAACGTAAAGCACG,0.806
7,CCTGCTAGTTCATGGTCAGCTAATCTACAGTATG,0.0644
8,TCTCGGAGGACACGAAAAGTCAGAGCTCGACATC,-0.142
9,TGACTGAGGTTAAAGATCAGGGAACGTGGCGTCG,-0.418
10,TATACAGGGTCTAAGGCCAGAGTACGAATGTCGA,0.0324
11,ATCTGTAGGTTATCGGGTCATTCAGTTTGCGCAT,7.32
12,GCTGCTCGGTCAACTGATGGTCAGCTAAAGCTCG,-0.492
13,CCTTACAGGTCACGAGGTTATAGCACGACGAGCG,0.719
14,GCTGCTAGGTCGACTGATGGTCAGCTAAAGCTCG,-1.21
15,TAGCCTAAGTCATGGGCCAGTATACCACGCGAAC,-0.135
16,CAAACTAGGTCAAAGGTCAAAGCCGAGCCAACCA,1.41
17,TCTAGTTGGTCAAAGGCCACACACTCGAAATGCG,0.0843
18,AGATTGAGGTTACCAAAGATCAGGGAAACGCTTG,-0.393
19,CCTAGCAGGCCACGGTCACTCAAGCATTTCGCTT,-0.385
20,AGAATGAGGTTACCAGAGATCAGGGAAACGCTTG,-0.0597

row,Sequence,PBM binding z-score
1,CCTACTGGGCCAATGTCATTGATCAGTCAAAGCA,-0.747
2,CCTACTGGGCCAACAAGGTCATTGATGCCGATAA,3.62
3,CCTACTGGGCGATTCAGAGGTCATTGATCATATG,1.7
4,CGTCCAACGTCAGCAGGTCAGTGAAAGCGACGTG,-0.448
5,GGTACGAGGGCAAAGTTGATAGCATCTGTCGACG,0.0381
6,CCTAGTTGGTCAAGGTCTCACACGCTATAGGTAC,0.749
7,ATATGTAGGTTACATCCGGGTCTTTCAGGCTATG,0.192
8,AGTCAAAGTTCAGTAGGTAACGTAAGATTCAGCT,1.37
9,CAAACTAGGTCACGAAAGGTCAAATTCGAATGAC,2.34
10,CATACAGGGTAAGCTAGGCCAGAGTAGGGACGGC,-0.446
11,CCTGCTAGTTCAATGGTCAGCTAAAGCAGCTCGC,-0.0496
12,CCTAGTTGGTCAGGTGGTCACACACCGGATATGA,0.369
13,TAGCCTAGGTCATTGGACCAGTATAGTACGCATC,-0.324
14,CCTGCTAGGTCAATGGTCAGCTAAAGCAGCTCGC,-0.545
15,GCTGCTAGGTCAACTGATGGTCAGCTAGAGCTCG,-0.557
16,ATCGAAAGGTGGACGAGGTGAGTATACACCGTTT,0.0997
17,CCCGCTAGGTCATGGTCAGCTAATCTACAGTATG,-0.038
18,CCAGACAGGTGAAAGGTAACTCACTCTGGTACGC,0.186
19,CCTAGCAGACCAATCTGGGTCACTCAAGGCTTGA,-0.509

# Reference: the supplement of paper PMC6555819
